The test has as its system ABL1-phosphorylated. To be noted: concentration: 1 μM, replicates: in singlicate; n = 1.
`CCC(CC)(CC)n1cnc2c(N)ncnc21` [SKF-97620]: the “%Inh” value was 6%. To `COc1ccc(NC(=O)Nc2ccc(C)c(-c3ccc(C(=O)Nc4ccncc4)cc3)c2)cc1` [GSK1398475] belongs 2%; to `COc1ccc(NC(=O)c2ccc(-c3cc(-c4nnc(C)o4)ccc3C)cc2)cc1` [GW595885], 0%; to `CC(C)(C)OC(=O)NC1CCCN(c2cc(-c3ccc4c(N)n[nH]c4c3)nc(N)n2)C1` (stereo not shown) [GSK2286096], 0%. In the case of `O=C(Nc1ccccc1F)NC1CCN(c2ccnc(Nc3ccc(F)cc3)n2)C1` (stereo not shown) [GSK1379722], the “%Inh” value was 0%. To `CS(=O)(=O)CCNCc1nc(-c2ccc3ncnc(Nc4ccc(OCc5cccc(F)c5)c(Cl)c4)c3c2)cs1.Cl` [GW583340] belongs 0%.

Regarding `CCc1nc(-c2cccc(N(C)S(=O)(=O)c3ccccc3)c2)c(-c2ccnc(Nc3ccc(N4CCN(C(C)=O)CC4)nc3)n2)s1` [GSK1645895], the “%Inh” value is listed as 7%.

As for `Fc1ccc(Nc2nccc(-c3c(-c4ccc(Cl)cc4)nn4ncccc34)n2)cc1F` [GW829058], the “%Inh” value amounted to 17%.

With `Cc1ccc(O)cc1Nc1cc(C(F)(F)F)nc2ccc(-c3ccncc3)cc12` [GW630823], the “%Inh” value was found to be 7%.

With `COc1ccc(Nc2nccc(N3CCC(NC(=O)c4cccc(NC(C)=O)c4)C3)n2)cc1` (stereo not shown) [GSK1379732], the “%Inh” value was 0%. `Cn1ccc2ncnc(Nc3ccc(Oc4cccc(Cl)c4)c(Cl)c3)c21`: the “%Inh” value is given as 15%. On to `CSc1ccc(NC2=C(c3ccccc3Cl)C(=O)NC2=O)cc1` [SB-342411], for which the “%Inh” value is reported as 0%. With `CNc1nccc(-c2c(-c3ccc(F)cc3)ncn2C2CCN(C)CC2)n1` [SB-222903], the “%Inh” value was found to be 6%.

The values above are taken from PMC5540273 (PLoS ONE, 2017).
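Note: KINOMEscan kinase panel screen.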
